Screening results: PubChem BioAssay, Sanford-Burnham Center for Chemical Genomics
CYP2C9 act – CYP2C9 (human) activation. AID 1024. 96,000 tested, 1.4% active. P11712. recombinant CYP2C9, luciferin-H conversion, luminescence; active compounds read high; factor 1 = untreated enzyme, 0 = blocked. activation factor at 5 µM;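 active = activation factor of 2 or more for CYP2C9 at a 5 µM dose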;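 also: 0 = sulfaphenazole-blocked wells and 1 = vehicle-only wells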
CYP2C19 act – cytochrome P450 2C19 (human) activation | recombinant CYP2C19, luciferin-H EGE luminescence; active compounds read high; 0 = fully inhibited enzyme, 1 = untreated enzyme | activation factor at 5 µM | 96,000 tested, under 10 active | AID 1025;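 active = activation factor of at least 2 at 5 µM in the primary screen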;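 also: 0 = wells with 2.5 mM tranylcypromine and 1 = vehicle-only wells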
CYP2C9 inh – blocks human cytochrome P450 2C9; P11712; CYP2C9 Supersomes, luciferin-H conversion, luminescence; inhibition, % at 5 µM; 96,000 tested, 20% active;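 active = blocking of liver enzyme CYP2C9 beyond about 50% at 5 µM, limit read from the data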
CD11b adhes inh – inhibitors of human CD11b/CD18 binding to fibrinogen. K562 CD11b/CD18 adhesion to fibrinogen, ATPlite luminescence; Mn2+ added to activate the integrin. inhibition, % at 10 µM. 93,000 tested, 0.54% active. P05107+P11215. AID 1497;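 active = primary inhibition of 50% or more at 10 µM, then 40% or more on retest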
Mac1 fbg enh – CD11b/CD18-fibrinogen binding enhancement; P05107+P11215; K562 CD11b/CD18 adhesion to fibrinogen, ATPlite luminescence; activation, % at 10 µM; 93,000 tested, 0.07% active;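 active = 10 µM primary screen giving 50% or more activity, confirmed by 40% or more on retest at that dose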
CYP2C19 inhib – blocks human cytochrome P450 2C19; P33261; CYP2C19 Supersomes, luciferin-H EGE luminescence, 30 min; inhibition, % at 5 µM; 96,000 tested, 21% active; AID 778;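 active = CYP2C19 inhibition above a set limit at 5 µM in the primary screen, cut at about 50% in these data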;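 also: plate controls were negative control wells for no effect and 2.5 mM tranylcypromine positive control for full effect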
An asterisk follows results filed as active; . = no result given. Only some compounds are listed: those with a hit (about 28% of all), similar ones and a draw of the others.

SMILES	CYP2C9 act	CYP2C19 act	CYP2C9 inh	CD11b adhes inh	Mac1 fbg enh	CYP2C19 inhib
c1ccc(-n2nnnc2OCCOc2nnnn2-c2ccccc2)cc1	0.7	0.5	33.7	4.1	-2.3	45.8
COc1ccc(-c2nn3c(COc4ccccc4)nnc3s2)cc1OC	0.4	0.7	57.5*	-21.0	-2.3	28.4
O=C(OCC(=O)N1CCN(C(=O)c2ccco2)CC1)c1ccccc1OCc1ccccc1	0.1	0.4	86.7*	-1.1	0.9	63.7*
Cc1ccc(C)n1CCN1CCN(C(=O)c2ccco2)CC1	1	1	1.1	8.1	-4.0	4.3
COc1ccccc1NC(=O)Cc1nn(C)c(=O)c2ccccc12	0.8	0.7	20.6	63.8*	-2.8	30.6
Cc1cccc(N2CCN(C(=O)c3ccncc3)CC2C)c1 (stereo unspecified)	0.5	0	49.1	-11.1	-5.8	100.0*
COc1ccc2nc(-c3ccccc3)[nH]c2c1	0.6	0.3	39.4	17.7	2.7	73.6*
O=C(NCc1ccc(F)cc1)C1CCC(=O)N1C1CCCCC1 (stereo unspecified)	0.7	0.8	27.3	.	.	18.5
O=C(COc1ccc(S(=O)(=O)N2CCOCC2)cc1)Nc1ccccc1C(F)(F)F	0.8	0.9	15.9	-39.1	1.8	9.2
COc1ccc(NC(=O)CCCNS(=O)(=O)c2cccs2)cc1	0.5	0.3	49.8	-16.6	-2.2	72.2*
CCN(CC(=O)NCCc1ccc(S(N)(=O)=O)cc1)Cc1nc2ccccc2c(=O)[nH]1	0.3	0.9	65.9*	3.3	-0.1	13.3
Cc1ccc(C(=O)c2coc3cc([N+](=O)[O-])c(O)c([N+](=O)[O-])c23)cc1	.	.	.	78.0	-7.3	.
COc1ccccc1CNC(=O)C1CCCN1S(=O)(=O)c1cccc2cccnc12 (stereo unspecified)	0.9	0.2	10.8	-1.0	4.1	82.7*
COC(=O)Cc1ccc(NC(=O)c2ccc(C(C)(C)C)cc2)cc1	0.9	0.8	11.2	59.3*	-7.8	24.3
Cc1ccnc(N/N=C/c2ccccc2)n1	.	.	.	-6.7	-2.4	.
Nc1ccc(Nc2nc(-c3ccncc3)cs2)cc1	0.4	0.4	62.5*	0.7	-2.3	61.2*
COC(=O)c1ccccc1NC(=O)CN1CCC(n2nnc3cc(F)ccc32)CC1	0.8	0.6	19.9	0.7	34.2	35.1
CC(=O)Nc1ccc(S(=O)(=O)n2cnc3ccccc32)cc1	0.9	0.7	13.4	4.2	-2.9	31.1
COc1ccc(N2CC(C)Cn3c2nc2c3c(=O)[nH]c(=O)n2C)cc1 (stereo unspecified)	0.8	1	16.1	2.7	4.9	4.8
CN1CCOc2cc(S(=O)(=O)Nc3ccc(F)cc3)ccc21	0.4	0.1	59.7*	23.0	-5.7	87.0*
CCC(C)n1c(SCC(=O)NCc2ccco2)nnc1-c1cccc(S(=O)(=O)N2CCOCC2)c1 (stereo unspecified)	0.8	1.1	19.5	-5.4	-0.7	-5.9
N#Cc1ccccc1Sc1ccccc1N	0.4	0.4	59.3*	.	.	56.6*
CC1(C)C(=O)Nc2ccccc2N1C(=O)COC(=O)C12CC3CC(CC(O)(C3)C1)C2	0.9	1	6.0	-10.2	0.2	0.3
COc1cccc(-c2nc(CS(=O)(=O)c3ccccc3)no2)c1	0.7	0.6	32.5	11.0	-2.4	43.4
Cc1noc(C)c1COC(=O)C1CC(O)CN1S(=O)(=O)c1ccc(Cl)cc1 (stereo unspecified)	0.7	0.3	26.0	2.6	-1.4	71.2*
CCCCCn1c(CN2CCN(c3cccc(Cl)c3)CC2)nc2c1c(=O)n(C)c(=O)n2C	0.5	0.8	54.6*	11.8	-4.8	21.6
CCOC(=O)N1CCN(C(=O)c2ccc3nc(N4CCC(C)CC4)sc3c2)CC1	0.7	0.8	34.7	.	.	20.1
CCOc1ccccc1-c1nc(-c2cc3ccccc3nc2OC)no1	1	0.9	-0.1	-4.1	-0.3	6.0
O=C(CSc1ncnc2c1oc1ccccc12)NC1CCCCC1	0.3	0.3	72.4*	-6.3	6.6	72.5*
CCCn1c(SCC(=O)NCc2ccco2)nnc1C(C)C	1.2	1.2	-16.0	17.1	-2.2	-16.3
